The record followed here is PubChem BioAssay (Tox21).

Several values for one entry are separate records, joined by “and”; a condition that tells them apart may be missing. Identical values can stand only once. A number with no mark means an inactive call. Inconclusive results are not listed. Activity calls are given as the source filed them. Unless noted, calls follow the shape of the dose curve; as a rule, active = well fitted curve in the direction sought with a large enough effect in the repeat runs; inconclusive = weak or mixed curves; inactive = no such curve, though single readings can be large; an effect the other way counts as inactive or inconclusive.

Assay [1] can be described thus: qHTS assay for small molecules that induce genotoxicity in human embryonic kidney cells expressing luciferase-tagged ATAD5 (AID 651632). Also: nearly all actives have a fitted effect of over 15% in size. Also: potency is read from the fitted curve at half-maximal effect. Put shortly:
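Cells were seeded at 2,000 per well, dosed with compound, and incubated 16 hr at 37C in 5% CO2. Luciferase activity was then quantified after a 30 min room-temperature incubation with Amplite.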
In general terms: In qHTS, concentration-response curves come from the screen itself.

A short description of assay [2]: qHTS assay for small molecules that induce genotoxicity in human embryonic kidney cells expressing luciferase-tagged ATAD5 - cell viability (AID 651634; calls by dose curve; also: nearly all actives have a fitted effect of over 25% in size; also: potency is read from the fitted curve at half-maximal effect). Put shortly:
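Cells (HEK293T, luciferase-tagged ATAD5) are seeded at 2,000 per well, dosed with compound or DMSO vehicle, and incubated 15.5 hr at 37C and 5% CO2. CellTiter-Fluor is added for 30 min before fluorescence is measured.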

Assay [3] is described as follows: qHTS assay to test for compound auto fluorescence at 590 nm (red) in HepG2 cells (AID 720674). The essentials:
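Rose Bengal sodium served as the red fluorophore standard. HepG2 monolayers (overnight attachment, MEM with 10% FBS) were exposed to test compounds for 1 hr at 37 C and read at Ex 540/Em 590 nm.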

Assay [4] in a line: qHTS assay to test for compound auto fluorescence at 535 nm (green) in HepG2 cells (AID 720675).
Assay [5] is described as follows: qHTS assay to test for compound auto fluorescence at 460 nm (blue) in HEK293 cells (AID 720678). The essentials: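 HEK293 cells (2,000 per well, medium with 10% dialyzed FBS) attached for 4-5 hr at 37C, then received compound and stood overnight at 37C, 5% CO2. Blue fluorescence was read at Ex/Em 405/460 nm and expressed relative to triamterene.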
Assay [6] is described as follows: qHTS assay to test for compound auto fluorescence at 590 nm (red) in HEK293 cells (AID 720679). Put shortly:
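HEK293 cells (2,000/well, medium with 10% dialyzed FBS) attached for 4-5 hr at 37C, received 23 nL compound and were incubated overnight at 37C, 5% CO2. Red fluorescence was then read at 540/590nm Ex/Em, referenced to Rose Bengal sodium.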

The nature of assay [7]: qHTS assay to test for compound auto fluorescence at 535 nm (green) in HEK293 cells (AID 720680).
Assay [8] is described as follows: qHTS assay to test for compound auto fluorescence at 460 nm (blue) in HEK293 cell free culture (AID 720681). Put shortly:
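Test compounds were pinned into cell-free culture medium (DMEM with 10% FBS) and fluorescence was read directly at Ex/Em 405/460 nm. Signals were expressed as fluorescence equivalents of triamterene, with DMSO vehicle as control.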

Assay [9] can be described thus: qHTS assay to test for compound auto fluorescence at 535 nm (green) in HEK293 cell free culture (AID 720682). Put shortly:
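Measurement is a direct plate read of green fluorescence (485 nm in, 535 nm out) after compound addition to serum-supplemented DMEM lacking cells, with fluorescein used to express intensities.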

The nature of assay [10]: qHTS assay to test for compound auto fluorescence at 590 nm (red) in HEK293 cell free culture (AID 720683). The essentials: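 Tox21 10K library compounds were pinned into cell-free DMEM with 10% FBS and fluorescence was read at excitation 540 nm. Activity is expressed as Rose Bengal sodium equivalency.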
Assay [11] in a line: qHTS assay to test for compound auto fluorescence at 590 nm (red) in HepG2 cell free culture (AID 720684). Put shortly: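 Ex 540 / Em 590 nm read of compound in cell-free MEM (10% FBS). Rose Bengal sodium reference.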
A short description of assay [12]: qHTS assay to test for compound auto fluorescence at 460 nm (blue) in HepG2 cell free culture (AID 720685). The essentials:
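Cell-free plates of MEM plus 10% FBS received 23 nL compound or DMSO vehicle; blue-channel (405/460 nm) intensity scored against triamterene as reference fluorophore.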

Assay [13] is described as follows: qHTS assay to test for compound auto fluorescence at 535 nm (green) in HepG2 cell free culture (AID 720686).
Assay [14] in a line: qHTS assay to test for compound auto fluorescence at 460 nm (blue) in HepG2 cells (AID 720687). The essentials: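 Cells (2,000/well in MEM with 10% FBS) attached overnight at 37 C, then were exposed to compound or DMSO for 1 hr at 37 C, 5% CO2. Fluorescence read at Ex/Em 405/460 nm, expressed as triamterene-equivalent signal.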
Assay [15] concerns the target Glucocorticoid receptor (Homo sapiens) (UniProt P04150). Nature of the assay: qHTS assay to identify small molecule agonists of the glucocorticoid receptor (GR) signaling pathway (AID 720691; active = well fitted activation curve with a large enough effect in the signal ratio in the repeat runs, not every such curve was filed as active; the % refers to the signal ratio). Particulars: GR-bla HeLa, beta-lactamase reporter ratio, 18 h; activation: at 62.4 µM (top of the series). The essentials:
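Steps: seed GR-bla HeLa cells, incubate 4 h at 37 C/5% CO2; pin-transfer DMSO-dissolved compounds; incubate 18 h at 37 C; add LiveBLAzer B/G FRET substrate; after 2 h at room temperature, measure fluorescence.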

Assay [16] shares this target. As to the kind of experiment: qHTS assay to identify small molecule antagonists of the glucocorticoid receptor (GR) signaling pathway (AID 720692; active = well fitted inhibition curve with a large enough effect in the signal ratio in the repeat runs, not every such curve was filed as active; the % refers to the signal ratio; also: potency is read from the fitted curve at half-maximal effect). The essentials: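 Antagonism was scored as loss of dexamethasone-driven (5 nM final) reporter signal in HeLa cells bearing a glucocorticoid response element–beta-lactamase construct, after 18 h compound exposure at 37 C and 2 h FRET substrate loading.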

A short description of assay [17]: qHTS assay for small molecule disruptors of the mitochondrial membrane potential - cell viability (AID 720634; calls by dose curve; also: nearly all actives have a fitted effect of over 20% in size; also: potency is read from the fitted curve at half-maximal effect). The essentials: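 Cytotoxicity was measured by ATP quantitation in HepG2 wells that had first been treated with compound for 1 hr and stained with m-MPI dye; CellTiter-Glo incubation was 30 min at room temperature.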
Assay [18] in a line: qHTS assay for small molecule disruptors of the mitochondrial membrane potential (AID 720635). Also: potency is read from the fitted curve at half-maximal effect. The essentials:
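HepG2 cells (2,000/well) attached overnight at 37C, then took compound for 1 hr at 37C, 5% CO2. Mito-MPS dye was added for 30 min; fluorescence was read at 490/535 nm (monomers) and 540/590 nm (aggregates).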

The nature of assay [19]: qHTS assay for small molecule agonists of the p53 signaling pathway - cell viability (AID 651633; calls by dose curve;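 also: p53RE-bla HCT reporter cells with a stable beta-lactamase p53 reporter; nearly all actives have a fitted effect of over 30% in size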). The essentials:
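p53RE-bla cells, seeded at 4,000 per well and rested 5 h at 37 C/5% CO2, received compounds in DMSO for 16 h at 37 C. CellTiter-Glo was then added, and luminescence was read after 30 min at room temperature to gauge cytotoxicity.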
% is scaled to controls: 0 for no effect and ±100 for the full control effect.

Glucocorticoid receptor (Homo sapiens), sequence (P04150 whole entry, looked up): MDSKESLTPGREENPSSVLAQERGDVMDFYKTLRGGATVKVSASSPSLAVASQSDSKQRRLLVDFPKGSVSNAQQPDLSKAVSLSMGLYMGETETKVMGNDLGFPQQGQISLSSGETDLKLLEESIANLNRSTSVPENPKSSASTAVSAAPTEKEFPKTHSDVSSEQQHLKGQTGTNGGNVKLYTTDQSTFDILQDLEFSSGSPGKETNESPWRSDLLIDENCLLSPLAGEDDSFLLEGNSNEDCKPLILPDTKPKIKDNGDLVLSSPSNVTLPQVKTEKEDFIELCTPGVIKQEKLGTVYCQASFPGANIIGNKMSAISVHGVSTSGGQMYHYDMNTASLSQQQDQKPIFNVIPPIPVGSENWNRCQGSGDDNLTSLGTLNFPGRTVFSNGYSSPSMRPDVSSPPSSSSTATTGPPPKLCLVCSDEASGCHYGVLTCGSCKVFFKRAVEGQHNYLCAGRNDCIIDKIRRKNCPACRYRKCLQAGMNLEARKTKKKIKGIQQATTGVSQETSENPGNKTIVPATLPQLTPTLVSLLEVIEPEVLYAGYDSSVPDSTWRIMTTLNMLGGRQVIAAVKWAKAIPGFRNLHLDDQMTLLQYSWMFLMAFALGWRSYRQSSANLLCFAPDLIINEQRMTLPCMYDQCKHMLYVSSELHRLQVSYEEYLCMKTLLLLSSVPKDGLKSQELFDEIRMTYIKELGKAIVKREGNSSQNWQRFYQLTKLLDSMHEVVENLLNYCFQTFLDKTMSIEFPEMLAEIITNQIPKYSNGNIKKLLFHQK

Turning to `CNC(=S)NN`, the Potency entry in [1], in [2], in [3], in assay [4], in assay [5] and in assay [6] was “inactive” throughout. The Potency result in [7], in assay [8], in assay [9], in [10], in [11] and in assay [12] was “inactive” each time. The Potency entry in [13], in assay [14], in assay [15] and in assay [16] was “inactive” each time.

For the compound `CCN1CCN(c2cc(-c3ccc(F)cc3)c3c(n2)CCCCCC3)CC1`, the Potency entry in [1], in assay [2], in assay [17], in assay [18], in assay [4] and in assay [5] was “inactive” in each case. Further, the Potency result in assay [6], in assay [7], in [8], in [9], in assay [10] and in assay [11] was “inactive” each time. The Potency result in assay [12], in [13], in assay [14] and in assay [15] was “inactive” in each case.

Turning to `c1ccc(Nc2cccc3ccccc23)cc1`, the Potency entry in assay [1], in [2], in [3], in assay [4], in assay [5] and in assay [6] was “inactive” in each case. Moreover, the Potency result in assay [7], in assay [8], in [9], in [10], in assay [11] and in [12] was “inactive” in each case. In addition, the Potency result in assay [13], in assay [14] and in assay [15] was “inactive” in each case. Besides, the Potency in assay [17] is 54.5 µM (active); in assay [18] it was 43.8 µM (active) and 43.3 µM (active).

For the compound `O=C(Oc1ccccc1)c1cccc(C(=O)Oc2ccccc2)c1`, the values for the Potency in assay [1] and in assay [18] were 3.86 µM (active) and 32.3 µM (active), respectively. Also, the Potency result in assay [2], in assay [4], in assay [5], in assay [6], in assay [7] and in assay [8] was “inactive” each time. Moreover, the Potency result in assay [9], in assay [10], in assay [11], in assay [12], in assay [13] and in assay [14] was “inactive” in each case. Also, in [15], the Potency result is “inactive”.

Consider `CC(=O)Nc1ccc(O)cc1`, for which the Potency entry in assay [1], in [2], in [17], in [18], in [3] and in assay [4] was “inactive” throughout. Also, the Potency result in [5], in assay [6], in [7], in assay [8], in assay [9] and in assay [10] was “inactive” each time. The Potency entry in [11], in assay [12], in assay [13] and in [14] was “inactive” in each case.

Take `O=C1NC2CCCCN2C12CCN(CCCN1c3ccccc3CCc3ccc(Cl)cc31)CC2` (stereo not given): the Potency entry in assay [1], in assay [19], in [18], in [3], in assay [4] and in [5] was “inactive” throughout. For the same compound, the Potency entry in [7], in assay [8], in assay [9], in assay [10], in assay [11] and in assay [12] was “inactive” throughout. The Potency result in [13], in assay [14] and in assay [15] was “inactive” throughout. Also, in assay [16], the Potency is 23.9 µM (active).

In the case of `COc1cccc(CCc2ccccc2OCC(CN(C)C)OC(=O)CCC(=O)O)c1` (stereo not given), the Potency result in assay [1], in [2], in [17], in assay [3], in assay [4] and in [5] was “inactive” in each case. In addition, the Potency result in assay [6], in assay [7], in assay [8], in [9], in assay [10] and in [11] was “inactive” in each case. Further, the Potency entry in [12], in [13] and in [14] was “inactive” each time.

As to `Clc1ccc(C(Cn2ccnc2)OCc2c(Cl)cccc2Cl)c(Cl)c1` (stereo not given), the Potency result in [1], in [2] and in [18] was “inactive” each time. In addition, the fluorescence, relative to Rose Bengal in assay [3] is 0.526% [at 18.6 µM]. Besides, the figures for the fluorescence, % of fluorescein control in assay [4] and in assay [13] were -0.003% [at 18.6 µM] and 0.0431% [at 18.6 µM], respectively. The fluorescence, % of triamterene in assay [5] is -0.277% [at 18.6 µM]. The fluorescence, % of fluorescent control was -0.295% [at 18.6 µM] in assay [6]; -0.0423% [at 18.6 µM] in assay [8]; -0.276% [at 18.6 µM] in [10]; 0% [at 18.6 µM] in [12]; 0.116% [at 18.6 µM] in assay [14]. The fluorescence, % of fluorescein in [7] was 0.16% [at 18.6 µM]. For the same compound, the activity change in [9] is -0.0265% [at 18.6 µM, stronger effect = higher value]. Also, the fluorescence, % of Rose Bengal in assay [11] was -0.46% [at 18.6 µM].

With `C[C@@]12C(=O)OC(=O)[C@]1(C)C1CCC2O1`, the figures for the Potency in [1], in assay [2] and in [18] were 0.902 µM (active), 3.59 µM (active) and 0.101 µM (active), respectively. The Potency entry in assay [17] is “inactive”. Moreover, the fluorescence, relative to Rose Bengal in assay [3] is 0.463% [at 18.6 µM]. Besides, the figures for the fluorescence, % of fluorescein control in assay [4] and in assay [13] were -0.0054% [at 18.6 µM] and -0.0053% [at 18.6 µM], respectively. Also, the fluorescence, % of triamterene in assay [5] was -0.421% [at 18.6 µM]. For the same compound, the fluorescence, % of fluorescein in [7] is 0.0141% [at 18.6 µM]. In addition, the fluorescence, % of fluorescent control in [8] was -0.101% [at 18.6 µM]; in assay [10], 0.092% [at 18.6 µM]; in assay [12], -0.0149% [at 18.6 µM]; in [14], -0.0452% [at 18.6 µM]. Also, in assay [9], the activity change is -0.057% [at 18.6 µM, stronger effect = higher value]. For the same compound, in assay [11], the fluorescence, % of Rose Bengal was -0.0041% [at 18.6 µM].

Consider `CN1CCN(C2Cc3ccccc3Sc3ccc(Cl)cc32)CC1` (stereo not given), for which the Potency entry in assay [1], in assay [2], in assay [17], in [3], in [4] and in [5] was “inactive” in each case. Further, the Potency result in assay [7], in assay [8], in assay [9], in assay [10], in assay [11] and in assay [12] was “inactive” throughout. Moreover, the Potency entry in assay [13] and in assay [14] was “inactive” throughout.
